# Data from PubChem BioAssay (NCI).
# Values joined by “and” are separate entries in the source; they are usually repeats but may differ in a detail not shown here. Equal values may be shown once. Compounds without any hit were thinned out: in the full panel of roughly 83,000, 20% have a hit.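 Step 1: grow cells in 96-well plates. Step 2: add test compound at a single concentration. Step 3: incubate 48 h. Step 4: record percent growth.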 A number with no mark means an inactive call. Active and inactive are the calls of the source. Rule for the calls: active = growth percent below 10; inactive = the rest.
# Assays:
# Test in all cases: NCI-60 one-dose screen, 48 h (100 = growth as untreated, 0 = no growth, -100 = all killed)
# Conditions in all cases: 10 µM unless noted
# [1] = system: SR leukemia
# [2] = system: RPMI-8226 leukemia
# [3] = system: OVCAR-8 ovarian
# [4] = system: OVCAR-5 ovarian
# [5] = system: OVCAR-4 ovarian
# [6] = system: SK-OV-3 ovarian
# [7] = system: IGROV1 ovarian
# [8] = system: OVCAR-3 ovarian
# [9] = system: HS 578T breast
# [10] = system: NCI/ADR-RES ovarian
# [11] = system: T-47D breast
# [12] = system: BT-549 breast
# [13] = system: MDA-MB-435 melanoma
# [14] = system: SW-620 colon
# [15] = system: MCF7 breast
# [16] = system: HCT-116 colon
# [17] = system: HCC-2998 colon
# [18] = system: KM12 colon
SMILES,growth [1],growth [2],growth [3],growth [4],growth [5],growth [6],growth [7],growth [8],growth [9],growth [10],growth [11],growth [12],growth [13],growth [14],growth [15],growth [16],growth [17],growth [18]
COC(=O)/C=C1/SC(N2N=C(c3cccs3)CC2c2ccc(F)cc2)=NC1=O (stereo not drawn),7.77% (active),-24.2% (active),44.1%,79.1%,84.8%,89.2%,32.3%,11.5%,84.6%,51.9%,38.9%,66.1%,43.2%,3.45% (active),10.1%,-15.3% (active),33.7%,30.5%
Cc1nc2sc(C(=O)Nc3cccc4ncccc34)c(N)c2cc1C(C)O (stereo not drawn),22.4%,75.8%,86.6%,96.5%,91.3%,69.9%,74.4%,54.6%,63.6%,88%,76.2%,79%,-8.44% (active),59.2%,38.4%,70.1%,76.5%,59.2%
COC(=O)[C@H]1Cc2c([nH]c3ccccc23)[C@@H](c2cccs2)N1,108%,103%,104%,102%,102%,102%,101%,111%,103%,106%,92.9%,102%,100%,100%,103%,104%,102%,100%
Cc1ccc2c(c1)C(C)Cc1c(ncnc1-n1cnc3cc(C)ccc31)N2C (stereo not drawn),1.44% (active),-0.691% (active),0.0907% (active),79%,61.7%,5.86% (active),21.9%,20.2%,31.6%,5.12% (active),55.9%,-0.751% (active),4.21% (active),22.7%,12.6%,11.2%,21.7%,16.5%
Nn1c(-c2ccc(Cl)cc2)nc2c(-c3ccc(Cl)cc3)nc3ccc(Cl)cc3c2c1=O,-62.1% (active),30.1%,11.6%,68.7%,-78.1% (active),20.3%,7.14% (active),-81.5% (active),-14.1% (active),52.4%,9.59% (active),45.1%,37.4%,-66.1% (active),21.7%,-100% (active),372%,36.9%
Nc1n[nH]c2cccc(C#Cc3cccc(C(=O)Nc4ccc(CN5CCOCC5)c(C(F)(F)F)c4)c3)c12,36.1%,16.4%,12.5%,41.2%,47.2%,88.8%,18.6%,60.5%,29.5%,18.4%,6.17% (active),23.7%,38.7%,49.3%,33.4%,13.3%,26.9%,19%
O=C(Nc1ccccc1C(=O)N/N=C(\c1ccccc1)c1ccccn1)c1ccccc1,4.3% (active),20.8%,13.2%,31.9%,12.7%,10.7%,20.9%,28%,65.2%,9.54% (active),13.3%,31.3%,27.7%,29.2%,9.02% (active),20.7%,29.7%,21.6%
CCOC(=O)c1cnn(-c2ccc(S(N)(=O)=O)cc2)c1N,95.5%,94.1%,102%,89.2%,103%,104%,97.9%,134%,110%,96.1%,103%,96%,109%,110%,95.2%,94.4%,115%,122%
Cc1c(CC(=O)OCCO)cc(-c2ccc(Cl)cc2)n1-c1ccccc1,91.2%,72.1%,92.4%,99.6%,68.9%,110%,104%,108%,106%,99.5%,72.3%,109%,98.7%,104%,93%,102%,118%,99.1%
CCCCCO/N=C\c1c2c(O)c3c(O)c(C)c4c(c3c1O)C(=O)C(C)(O/C=C\C(OC)C(C)C(OC(C)=O)C(C)C(O)C(C)C(O)C(C)/C=C\C=C(\C)C(=O)N2)O4 (stereo not drawn),13.5%,13.1%,26.7%,49.2%,30.3%,33.9%,31.1%,19.4%,1.16% (active),25.2%,26.8%,33.1%,15.8%,18.3%,17%,9.51% (active),6.51% (active),17.3%
COc1ccc(-c2cc(=O)c3c(O)cc(O)cc3o2)cc1,59.9% and 69.1%,87.6% and 87.3%,103% and 90.2%,112% and 130%,118% and 102%,112% and 135%,125% and 113%,112% and 81%,120% and 97%,99.6% and 99.1%,101% and 100%,109%,96.3% and 96.5%,106% and 105%,117% and 106%,103% and 94.5%,102% and 104%,91% and 93.1%
O=S(=O)(Nc1cc(Sc2cccc3cccnc23)c(O)c2ccccc12)c1ccc(F)cc1,4.77% (active),-12.8% (active),5.74% (active),38.9%,-99% (active),50.8%,1.46% (active),-87.6% (active),50%,3.32% (active),-40.3% (active),30.7%,7.68% (active),-69.3% (active),-53.4% (active),-88.5% (active),40%,16.5%
COc1ccc(C/C(C)=C(/c2ccc(OCCN3CCCC3)cc2)c2ccc(OC(=O)NCc3ccccc3)cc2)cc1,-22.6% (active),66.7%,89.4%,81%,81.6%,104%,101%,89.8%,81.1%,97.1%,51%,82.5%,73%,95.3%,30.7%,39.6%,87.8%,90.7%
Nc1nc(CSc2n[nH]c(N)n2)nc(Nc2ccccc2)n1,120%,102%,104%,98.8%,93.4%,104%,108%,105%,81.5%,105%,94.5%,95.7%,94.7%,99%,93.3%,105%,110%,98.4%
NC1=CC(=O)c2cccnc2C1=O,-27% (active),-25.7% (active),-5.58% (active),-70.8% (active),-84.5% (active),58%,-53.7% (active),-1.02% (active),-10.3% (active),1.37% (active),-34.4% (active),9.57% (active),-95.5% (active),-80% (active),-55.5% (active),-56.4% (active),59.9%,58.9%
COc1ccc(-c2ccc(-c3ccc(C(=N)N)cn3)s2)cc1Cl,0.301% (active),-41.6% (active),-50.5% (active),-95.5% (active),-82.8% (active),100%,-83% (active),-38.1% (active),-68.5% (active),0.998% (active),-43.4% (active),107%,-96.9% (active),-87.5% (active),-68.9% (active),-62.6% (active),-80.9% (active),-45.3% (active)
